Only some compounds are listed: those with a hit (about 18% of all), similar ones and a draw of the others.
TDP1 cell noCPT: qHTS for Inhibitors of human tyrosyl-DNA phosphodiesterase 1 (TDP1): qHTS in cells in absence of CPT; DT40 Tdp1-/- hTDP1 cells, no CPT, ATP luminescence, 48 h; actives 15% (n = 420,000); AID 686978, 2013; Potency, µM (doses to about 46.2 µM), inactives show at the top dose activity change, negative = growth inhibition, usual class: inhibitors; also: nearly all actives have a fitted effect of over 55% in size
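A cellular qHTS used chicken DT40 cells lacking endogenous Tdp1 but carrying stably transfected human TDP1. Compounds were applied without camptothecin, and cell growth kinetics were judged by ATP-dependent luminescence after ≥48 hr.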
GCN5L2 inh: inhibitors of human GCN5L2 histone acetyltransferase. Q92830. GCN5L2 HAT assay, ThioGlo1 CoA-SH fluorescence. Potency, µM (series often up to 58.9 µM), for the others: top-dose activity change, negative = inhibition, usual class: inhibitors. actives 0.21% (n = 390,000). AID 504327
Target sequence (Q92830 whole entry, looked up): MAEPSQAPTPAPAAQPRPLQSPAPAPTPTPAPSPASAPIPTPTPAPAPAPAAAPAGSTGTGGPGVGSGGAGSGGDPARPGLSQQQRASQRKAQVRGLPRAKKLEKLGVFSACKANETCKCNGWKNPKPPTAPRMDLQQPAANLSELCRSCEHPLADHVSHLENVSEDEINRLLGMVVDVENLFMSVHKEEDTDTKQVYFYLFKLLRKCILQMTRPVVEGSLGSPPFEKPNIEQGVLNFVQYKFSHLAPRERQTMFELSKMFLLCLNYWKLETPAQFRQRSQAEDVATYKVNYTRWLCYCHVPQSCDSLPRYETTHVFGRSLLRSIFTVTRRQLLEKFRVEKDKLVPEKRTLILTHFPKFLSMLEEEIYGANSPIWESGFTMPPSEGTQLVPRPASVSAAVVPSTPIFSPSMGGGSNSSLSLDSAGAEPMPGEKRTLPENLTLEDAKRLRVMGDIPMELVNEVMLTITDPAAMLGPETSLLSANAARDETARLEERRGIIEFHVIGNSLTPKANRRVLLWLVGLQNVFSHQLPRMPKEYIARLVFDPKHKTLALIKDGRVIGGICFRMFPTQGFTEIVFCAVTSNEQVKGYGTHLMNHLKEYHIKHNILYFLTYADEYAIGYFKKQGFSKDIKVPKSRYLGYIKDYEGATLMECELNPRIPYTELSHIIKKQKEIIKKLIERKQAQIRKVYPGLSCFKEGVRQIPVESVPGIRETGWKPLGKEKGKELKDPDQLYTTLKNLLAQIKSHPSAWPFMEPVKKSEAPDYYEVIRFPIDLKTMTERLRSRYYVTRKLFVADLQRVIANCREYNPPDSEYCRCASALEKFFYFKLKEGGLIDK
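GCN5L2 (20 nM) in 50mM HEPES pH 7.5, 0.1mM EDTA, 0.01% Tween-20 preincubated 15 min with compounds at room temperature. Reaction started with H3(1-25) 75uM, acetyl-CoA 70uM, ThioGlo1 50uM; CoA-thiol fluorescence (Ex340/Em540) read at 0 and 20 min.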
VDR inh: blocks the human vitamin D receptor. actives 0.93% (n = 400,000). VDR-SRC2-3 peptide fluorescence polarization, 2 h. P11473. Potency, µM, without a hit: max response, negative = inhibition, hits mostly inhibitors
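Reagent solutions, kept cold and dark, are dispensed first; compounds are then pinned in at 23 nl, plates briefly spun, and incubated 2 h at ambient temperature. Inhibition of VDR–SRC2-3 peptide binding is read by fluorescence polarization.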
PLK1 PBD block: blocks phosphopeptide binding to human PLK1 polo-box domain; Plk1 PBD binding of FITC phosphopeptide, fluorescence polarization; actives 2.8% (n = 360,000); Potency, µM, without a hit: max response, negative = inhibition, usual class: inhibitors; AID 720504; P53350; also: series mostly up to about 57 µM; nearly all actives have a fitted effect of over 65% in size
DT40 TDP1 CPT: growth inhibition of DT40 Tdp1-/-;hTDP1 cells with camptothecin (screen for TDP1 inhibitors). chicken DT40 Tdp1-/-;hTDP1 cells + 20 nM CPT, ATP luminescence, 48 h. Potency, µM (doses to about 46.2 µM), without a hit: top-dose activity change, negative = growth inhibition, usual class: inhibitors. actives 12% (n = 420,000). AID 686979; also: nearly all actives have a fitted effect of over 55% in size
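Chicken DT40 Tdp1-/- cells complemented with human TDP1, 400 cells/well, exposed to compounds plus 20 nM camptothecin for at least 48 h at 37 C; viability read as ATP content by CellTiter-Glo luminescence.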
TDP1 inh: blocks human tyrosyl-DNA phosphodiesterase 1; Q9NUW8; actives 0.28% (n = 350,000); AID 485290; recombinant TDP1, AlphaScreen DNA substrate cleavage; Potency, µM (series often up to 130 µM), inactives show at the top dose activity change, negative = inhibition, hits mostly inhibitors; also: nearly all actives have a fitted effect of over 40% in size
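Tdp1 1 nM final; 15 min RT w/ cpd; substrate 15 nM, 5 min; beads 10 ug/ml, 10 min; AlphaScreen read. Neg ctrl: no enzyme.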
Starred values were filed as active, the others as inactive; ? = inconclusive; . = no result shown; [ ] = another dose, or the depositor's remark. Calls follow the shape of the dose curve; as a rule, active = well fitted curve in the direction sought with a large enough effect; inconclusive = small, poorly fitted or top-dose-only effect, or another doubt; inactive = no such curve, though single readings can be large; an effect the other way counts as inactive or inconclusive. % is scaled to controls: 0 for no effect and ±100 for the full control effect; potency is read from the fitted curve at half-maximal effect.

SMILES	TDP1 cell noCPT	GCN5L2 inh	VDR inh	PLK1 PBD block	DT40 TDP1 CPT	TDP1 inh
CCN(CCCNC(=O)CN1N=C(c2ccc(OC)cc2)CCC1=O)c1cccc(C)c1	18.4µM*	-0.1%	15.2%	.	?	6.6%
Cc1cccc(Nc2nc(-c3cccs3)cs2)n1	23.1µM*	-8.4%	14.7%	-9.9%	?	1.2%
Cc1ccnc(OC(C(=O)O)C(OCc2ccccc2)(c2ccc(F)cc2)c2ccc(F)cc2)n1 (stereo not given)	-8.8%	-2.7%	?	26.7µM*	-10.1%	.
CC(=O)c1ccc(NC(=O)CCc2c(C)nc3c(c(C)nn3-c3ccc(C)cc3)c2C)cc1	7.31µM*	-1.6%	4.2%	.	?	7.6%
O=C(CCN1C(=O)/C(=C/c2ccc(Cl)cc2)SC1=S)NC1C=CS(=O)(=O)C1 (stereo not given)	?	-12.9%	-3.0%	-19.9%	-12.9%	?
O=C(C1CCC(CNc2nc(=S)[nH]c3ccccc23)CC1)N1CCN(c2ccccn2)CC1 (stereo not given)	18.4µM*	-4.1%	-4.7%	1.8%	18.4µM*	7.1%
O=C(N/N=C/c1ccc(-c2cccc(C(F)(F)F)c2)o1)c1cccc(F)c1	14.1µM*	-3.0%	27.4%	-1.3%	17.8µM*	5.3%
Cc1ccc(C=Nc2ccccc2C(=O)Nc2ccccc2)cc1	11.6µM*	-0.1%	-13.3%	-1.8%	?	1.9%
CCOc1ccc(OCC)c(NC(=O)C2CCCN(S(=O)(=O)c3cccs3)C2)c1 (stereo not given)	16.4µM*	-12.6%	5.8%	-16.4%	?	1.5%
O=C(NCc1cc(Cl)cc(Cl)c1)c1ccc2nc([C@@H]3O[C@H](CO)[C@@H](O)[C@H]3O)[nH]c2c1	-2.9%	.	.	-7.3%	4.3%	.
CCOC(=O)N1CCC(N2Cc3cccc(C(=O)Nc4ccc(N(CC)CC)cc4C)c3C2=O)CC1	16.4µM*	-1.5%	-3.6%	-4.5%	?	17.0%
CCN(CC)Cc1nc2c(c(=O)[nH]1)C1(CCCC1)Cc1ccccc1-2	?	-7.8%	-9.3%	-1.8%	20.6µM*	5.3%
CCCS(=O)(=O)NCc1c(C)ncc2c1CCN(C(=O)c1ccc3[nH]c4c(c3c1)CCCC4)C2	?	.	.	.	3.6%[9.04 µM]	.
CCSc1nnc(NC(=O)[C@H](C)NC(=O)c2ccccc2Cl)s1	-3.1%	-0.6%	-25.2%	-8.6%	3.6%	6.5%
Cc1ccc(C(=O)N2CCCCC2)cc1S(=O)(=O)N1CCOCC1	1.7%	?	8.0%	2.7%	-5.0%	1.8%
O=C1N/C(=N/N=C/c2ccco2)SC1Cc1ccccc1 (stereo not given)	?	-2.7%	-18.6%	-2.2%	-18.5%	-3.5%
CCCC(=O)Nc1cccc(OCc2cc(=O)n3cccc(C)c3n2)c1	-26.5%	-4.0%	10.1%	.	-22.9%	8.1%
COc1ccc(OC)c(NC(=O)Nc2cc(NC(=O)Nc3cc(OC)ccc3OC)c(C)nc2C)c1	?	-7.7%	-2.6%	2.7%	-8.6%	-5.4%
CCOc1ccc(C2c3c(oc4ccc(C)cc4c3=O)C(=O)N2CCCN2CCOCC2)cc1 (stereo not given)	-15.1%	-2.0%	1.9%	.	-7.1%	-1.9%
COc1ccc(CNC(=O)C(=O)NCC(c2cccs2)S(=O)(=O)c2ccc(C)cc2)cc1 (stereo not given)	?	-0.9%	14.3%	.	0.3%	2.6%
Cc1ccc(Oc2coc3cc(OCC(=O)NC4CCCCC4)ccc3c2=O)cc1	-24.1%	-2.5%	-0.2%	.	-13.5%	.
COc1ccccc1N1CCN(S(=O)(=O)c2c(C)sc3ncn(CC(=O)Nc4ccc(C(F)(F)F)cc4)c(=O)c23)CC1	?	-5.7%	-9.1%	.	16.4µM*	2.9%
Cc1nc(S/C(=C/c2ccc(-c3cccc(Cl)c3)o2)C(=O)O)n[nH]1	-24.1%	-16.2%	-3.5%	-19.0%	5.1%	2.9%
C[C@@H](OC(=O)N1CCCCC1)[C@H]1O[C@]2(C)CCCC[C@H]1O2	-7.7%	-3.7%	-21.1%	-6.4%	-0.2%	-0.4%
COc1ccc(N2CCN(C(=O)c3cc(=O)c4cc(C)c(C)cc4o3)CC2)cc1	?	6.3%	4.8%	?	3.0%	.
SMILES	TDP1 cell noCPT	GCN5L2 inh	VDR inh	PLK1 PBD block	DT40 TDP1 CPT	TDP1 inh
CCCc1[nH]n(-c2ccc([N+](=O)[O-])cc2)c(=O)c1C=NCCc1ccc(OC)c(OC)c1	?	0.0%	-22.9%	3.6%	?	-5.1%
Nc1cccc(S(=O)(=O)N2CCCN(S(=O)(=O)c3ccc4c(c3)OCCO4)CC2)c1	.	.	.	.	.	1.6%
CCCC(=O)NC(c1ccccc1)c1c(O)ccc2ccccc12 (stereo not given)	8.2µM*	-6.4%	-19.3%	-16.8%	?	.
COc1cc2c(cc1OC)C(c1c(Cl)cccc1Cl)=NCC2	0.231µM*	.	.	-6.0%	0.259µM*	.
CC(=O)Nc1ccc(SCCN2CC[C@@H](O)CCC2=O)cc1	2.2%	-2.6%	?	?	0.7%	-3.3%
CC1Cc2cc(S(=O)(=O)NCCc3ccccc3)ccc2N1C(=O)C1CC1 (stereo not given)	14.6µM*	-8.1%	-16.7%	-15.7%	14.6µM*	4.7%
CCOC(=O)C1CCCN(C(=O)c2ccc(Cl)cc2)C1 (stereo not given)	1.1%	-3.2%	15.2%	9.8%	4.6%	-4.8%
C[C@H]1CN([C@@H](C)CO)C(=O)c2cc(C#CCC3CCCC3)cnc2O[C@@H]1CN(C)C(=O)CC1CC1	?	.	.	-15.2%	?	.
COCCN(C(=O)c1snc(C(N)=O)c1N)C(C(=O)NC1CCCCC1)c1ccc(F)cc1 (stereo not given)	10.1%	-3.4%	2.7%	-6.5%	-25.1%	-0.8%
CCc1ccc(Nc2n[n+](-c3ccccc3)c(/C=C/c3ccccc3)s2)cc1	.	-3.3%	.	.	.	.
NC(CCc1ccccc1)c1csc(NC(=O)Nc2cccc(C(F)(F)F)c2)n1 (stereo not given)	20.6µM*	.	.	-7.1%	?	.
O=C(CCC(=O)CCN1CCCCC1)CCN1CCCCC1	20.6µM*	.	-0.6%	-15.6%	13µM*	1.0%
CCOC(=O)c1c(NC(=O)COC(=O)Cn2c(C)nc3ccccc32)sc2c1CCCC2	?	-2.5%	6.4%	0.9%	-25.4%	5.5%
CCOC(=O)c1c(NC(=O)Cn2c(C)nc3ccccc32)sc2c1CCC2	11.6µM*	-7.2%	-0.1%	-5.8%	20.6µM*	6.2%
O=C(NCC1COc2ccccc2O1)c1ccc(NC(=O)C(c2ccccc2)c2ccccc2)cc1 (stereo not given)	9.2µM*	-1.8%	-0.3%	-1.8%	18.4µM*	0.0%
COc1cc(S(=O)(=O)N2CCCCC2)ccc1NC(=O)c1ccccc1Cl	16.4µM*	-4.9%	-6.4%	-12.7%	16.4µM*	2.4%

Screening data (PubChem BioAssay)
